# Source: PubChem (National Center for Advancing Translational Sciences (NCATS))
# RORgamma inh: blocks mouse ROR gamma transcriptional activity | P51450 | Drosophila S2 Gal4-RORgamma UAS-luciferase reporter, 20 h | Potency, µM (highest dose often 53.6 µM), most hits filed as inhibitors | 310,000 tested, 5.4% active; also: nearly all actives have a fitted effect of over 60% in size
#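 Stably transfected Drosophila Schneider cells are the test system, with ROR gamma fused to Gal4 and luciferase under UAS control; luminescence is read after 20 hr of 700 uM copper sulfate induction at ambient temperature.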
# ALOX12 inh: inhibitors of human 12S-lipoxygenase ALOX12. P18054. purified 12hLO, xylenol orange hydroperoxide absorbance. Potency, µM (doses to about 108 µM), most hits filed as inhibitors. 580,000 tested, 1.1% active. AID 1671190
# Target sequence (P18054 whole entry, looked up): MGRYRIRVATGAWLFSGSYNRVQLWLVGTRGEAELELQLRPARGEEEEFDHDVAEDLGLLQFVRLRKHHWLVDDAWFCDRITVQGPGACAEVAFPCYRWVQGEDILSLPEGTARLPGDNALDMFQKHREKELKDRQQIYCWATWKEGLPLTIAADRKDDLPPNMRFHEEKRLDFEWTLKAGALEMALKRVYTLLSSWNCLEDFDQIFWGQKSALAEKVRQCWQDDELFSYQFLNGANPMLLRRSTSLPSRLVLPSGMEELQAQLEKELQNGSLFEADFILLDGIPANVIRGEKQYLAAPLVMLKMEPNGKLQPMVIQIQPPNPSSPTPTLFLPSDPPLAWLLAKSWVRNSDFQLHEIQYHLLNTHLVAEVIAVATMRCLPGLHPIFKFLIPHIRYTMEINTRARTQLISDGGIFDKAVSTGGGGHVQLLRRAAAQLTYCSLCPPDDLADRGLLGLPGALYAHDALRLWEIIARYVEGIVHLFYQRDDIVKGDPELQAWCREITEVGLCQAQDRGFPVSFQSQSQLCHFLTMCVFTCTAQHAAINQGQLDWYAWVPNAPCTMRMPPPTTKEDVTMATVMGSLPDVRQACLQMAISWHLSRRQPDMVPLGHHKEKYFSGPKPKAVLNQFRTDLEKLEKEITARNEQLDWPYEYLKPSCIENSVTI
#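 Hydroperoxide product was detected by ferrous iron/xylenol orange as the 573 to 405 nm absorbance ratio. Arachidonic acid at 40 uM (final) was turned over for 30 min at room temperature by 150 nM human 12hLO, pH 7.0 Hepes buffer, after 15 min compound preincubation.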
# ELG1 repair inh: ELG1-dependent DNA repair inhibition. Potency, µM (titrated, usually from 46.1 µM), hits mostly inhibitors. 330,000 tested, 2.3% active. HEK293T ELG1-luciferase reporter, luminescence, 16 h; DNA damage induced by 5-fluorouridine; also: nearly all actives have a fitted effect of over 55% in size
#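 Overnight (16 hr) co-exposure of 2,000 cells/well to 5-fluorouridine and compound at 37 °C preceded detection. Luciferase was quantified via ONE-Glo luminescence; loss of signal denotes inhibition.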
# DT40 TDP1 CPT: DT40-hTDP1 cell growth loss with CPT; chicken DT40 Tdp1-/-;hTDP1 cells + 20 nM CPT, ATP luminescence, 48 h; Potency, µM (doses to about 46.2 µM), most hits filed as inhibitors; 420,000 tested, 12% active; AID 686979; also: nearly all actives have a fitted effect of over 55% in size
#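 Chicken DT40 Tdp1-/- cells stably complemented with human TDP1 were seeded at 400 cells/well in medium containing 20 nM camptothecin, exposed to pin-transferred compounds, and grown at 37 °C for at least 48 hr. Viability was read as ATP luminescence.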
# DT40 TDP1 no CPT: qHTS for Inhibitors of human tyrosyl-DNA phosphodiesterase 1 (TDP1): qHTS in cells in absence of CPT | DT40 Tdp1-/- hTDP1 cells, no CPT, ATP luminescence, 48 h | Potency, µM (titrated, usually from 46.2 µM), hits mostly inhibitors | 420,000 tested, 15% active | AID 686978, 2013; also: nearly all actives have a fitted effect of over 55% in size
#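 DT40 Tdp1-/-;hTDP1 cells, no CPT (DMSO vehicle only), 400 cells/well; compounds pin-transferred; ≥48 hr, 37 °C; CellTiter-Glo 30 min RT dark, luminescence read.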
# Gal4-VP16 FLuc: counter-screen for ROR gamma inhibitors: Gal4-VP16 reporter. Potency, µM (doses to about 53.6 µM), actives largely listed as inhibitors. 310,000 tested, 3.5% active. AID 2546. Drosophila S2 Gal4-VP16 UAS-luciferase, luminescence, 20 h;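 also: Gal4-VP16 expression switched on by copper sulfate through the metallothionein promoter; nearly all actives have a fitted effect of over 50% in size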
# Hits are given with their value; n = inactive; u = inconclusive; x = no result given. Hits are enriched below; roughly 15% of the tested compounds scored in any of these assays. Calls follow the shape of the dose curve; as a rule, active = well fitted curve in the direction sought with a large enough effect; inconclusive = small, poorly fitted or top-dose-only effect, or another doubt; inactive = no such curve, though single readings can be large; an effect the other way counts as inactive or inconclusive.
SMILES,RORgamma inh,ALOX12 inh,ELG1 repair inh,DT40 TDP1 CPT,DT40 TDP1 no CPT,Gal4-VP16 FLuc
CCc1ccc(/C=C2/Sc3ccccc3N(CC(=O)NCC3CCCO3)C2=O)cc1 (configuration not stated),n,n,13µM,u,u,n
Cc1cccc(CN2CCc3c([nH]c4ccccc34)C2)c1,n,n,n,21µM,18µM,n
COc1ccc(CN(C)CC(=O)Nc2ccc(Cl)cc2C(F)(F)F)c(OC)c1,n,n,n,21µM,16µM,n
Cc1cc(C)n(-c2nc(NC(C)(C)C)nc(NC(C)(C)C)n2)n1,2µM,n,u,2.1µM,1.8µM,u
N#Cc1ccc(/C=N/Nc2ccc(S(N)(=O)=O)cc2[N+](=O)[O-])cc1,x,n,x,x,x,x
Nc1ncn([C@H]2C[C@H](O)[C@@H](CO)O2)c(=O)n1,x,u,n,0.041µM,0.1µM,x
Cc1ccc(N=Nc2c(N)[nH]n3c(=O)cc(-c4ccccc4)nc23)cc1,n,n,n,u,15µM,u
COc1ccc2c(c1)c(=O)c(C(=O)c1ccc(F)cc1)cn2CC(=O)Nc1ccc(F)cc1,n,u,n,u,u,n
O=C(NCCCN1CCCCCC1)c1ccc(CC2CCN(C(=O)C3CC3)CC2)cc1,x,n,x,x,x,x
Cc1cc(C(C)(C)C)cc(C)c1C[n+]1ccc2ccccc2c1,u,n,u,0.41µM,0.23µM,u
Cc1ccc(Cl)cc1-n1c(=O)c2sc3ccccc3c2n(CC(=O)NC2CCCC2)c1=O,x,n,x,n,u,x
CC(C)CNc1nc(=S)nc(N(C)C)[nH]1,1.8µM,u,n,u,n,4.5µM
O=C(NCc1ccc(Cl)c(Cl)c1)c1cc(C2CCCCN2C(=O)c2cccs2)on1 (configuration not stated),x,u,x,15µM,21µM,x
O=C(NCc1ccccc1)C(CCc1ccccc1)n1c(=O)c(-c2cc3ccccc3[nH]2)nc2ccccc21 (configuration not stated),x,n,x,13µM,9.2µM,x
CCCCCCCC1CC(CSC(=N)N)OC1=O (configuration not stated),n,n,n,15µM,21µM,n
COc1ccc(-c2nnc3n2CCN(C(=O)NC2CCCC2)C3)cc1,x,n,x,x,x,x
O=C1S/C(=C\c2ccc(N3CCOCC3)o2)C(=O)N1c1ccccc1,n,u,u,1.6µM,8.2µM,u
Cc1csc2c(N3CCN(C(=S)Nc4ccc(C(F)(F)F)cc4)CC3)ncnc12,n,n,u,u,u,u
O=C(Nc1cc(Oc2ccc(Cl)cc2)cc([N+](=O)[O-])c1)c1ccco1,u,n,n,u,16µM,7.9µM
COc1cccc(/C=C/C(=O)Nc2ccc3nc4n(c(=O)c3c2)CCCC4)c1OC,n,n,u,20.6µM,18.4µM,u
COc1cccc(C(=O)Oc2ccc3ccccc3c2)c1,x,n,x,x,x,x
Cc1onc(-c2ccccc2)c1C(=O)OCCOc1ccccc1F,u,n,n,u,u,n
COc1ccc(CSc2nnnn2-c2ccccc2)cc1,u,u,n,n,n,n
O=C(CCC(=O)OCc1ccccc1F)Nc1ccc2c(c1)oc1ccccc12,x,n,x,x,x,x
CC(NC(=O)Cn1nc(-c2ccc(F)cc2)oc1=O)c1ccc(F)cc1 (configuration not stated),x,n,x,x,x,x
SMILES,RORgamma inh,ALOX12 inh,ELG1 repair inh,DT40 TDP1 CPT,DT40 TDP1 no CPT,Gal4-VP16 FLuc
COc1ccc2[nH]c(C)c(CCN(Cc3cccs3)C(=S)Nc3ccccc3)c2c1,1.8µM,n,u,u,u,n
CCc1cccc(NC(=O)c2cc(-c3ccc[nH]3)n[nH]2)c1,x,22µM,x,x,x,x
O=C(N/N=C/c1ccc([N+](=O)[O-])o1)C(O)c1ccccc1 (configuration not stated),n,n,u,8.2µM,6.5µM,n
O=C(COC(=O)c1ccc(O)cc1)c1ccc(NC(=O)c2ccco2)cc1,x,n,x,x,x,x
CCSc1nc(N2CCOCC2)c2sc3c(c2n1)COC(C)(C)C3,x,n,x,x,x,x
N=C1C(c2nc3ccccc3s2)=C(O)CN1Cc1ccccc1,n,n,n,7.31µM,4.61µM,n
O=C(CCC1CCCC1)NCCNC(=O)CCC1CCCC1,x,n,x,x,x,x
O=C1CNC(=S)N1c1nc2ccccc2s1,0.79µM,n,u,n,n,5.6µM
O=C(CCc1nc2cccnc2n1Cc1cccs1)Nc1cccc(C(F)(F)F)c1,x,n,x,16.4µM,10.3µM,x
Nc1ccc2c(c1)ncn2CCCn1cnc2cc(N)ccc21,n,n,n,20.6µM,u,n
Cn1cc(-c2cccc(Cl)c2)cc(C#N)c1=O,n,n,n,n,n,n
CCc1ccc(N/C(SCc2cccc(F)c2)=C(/C#N)C(=O)NCc2ccco2)cc1,1.6µM,n,n,u,u,6.3µM
Cc1cc(Cl)ccc1NC(=S)NCC(O)c1ccccc1 (configuration not stated),u,u,n,u,u,u
Cc1ccc(C)c(N2CN(CCC3=CCCCC3)CNC2=S)c1,3.2µM,u,n,u,21µM,4.5µM
c1ccc(NC2=NCCN2CCC2CCCCC2)cc1,n,n,n,23.1µM,u,n
O=C(C1CCC1)N(CCc1ccccc1)Cc1nc2ccccc2c(=O)[nH]1,1.8µM,n,n,u,u,7.9µM
CC(C)Oc1cccc(C(=O)N/N=C/c2ccoc2)c1,u,n,u,n,n,n
C=CCNC(=O)CCC1NC(=O)N(CCc2c[nH]c3ccc(F)cc23)C1=O (configuration not stated),x,n,x,x,x,x
Cc1ccc(C2CC(=O)C3=C(C2)OC(N)=C(C#N)C3c2ccc(Cl)c(Cl)c2)cc1 (configuration not stated),x,39.8µM,x,x,x,x
COc1ccc(Cn2c(CCC(=O)Nc3ccccc3)nc3cccnc32)cc1,n,n,n,n,n,n
CC(C)n1nc(C(=O)Nc2ccc(Oc3ccccc3)cc2)c2ccccc2c1=O,x,n,x,x,x,x
CC(C)CC(CNC(=O)Cc1n[nH]c(=O)c2ccccc12)N1CCOCC1 (configuration not stated),x,n,x,x,x,x
COC(=O)c1c(-c2cccs2)csc1NC(=O)c1cccnc1,n,u,u,16µM,15µM,n
CC(C)(C)[C@H]1C=C(C(=O)N2CCN(Cc3ccc4c(c3)OCO4)CC2)O[C@@H](OCc2ccc(CO)cc2)C1,n,n,5.17µM,20.6µM,18.4µM,n
Cc1[nH]c2ccc(F)cc2c1CC(=O)NCC(F)(F)F,x,n,x,x,x,x
